Reference: PMC5540273 (PLoS ONE, 2017)
Where “and” joins values, the source holds several entries; their conditions need not be identical. Identical values can stand only once. Like-named read-outs stand apart in the source and are kept apart here.

Legend:
ACVR2B = conditions: n = 1
ACVRL1 = conditions: concentration: 1 μM, replicates: in singlicate; n = 1
ADCK3 = tested on: T1, ADCK3; conditions: n = 1
T1 construct: gene CABC1

ADCK4 = conditions: n = 1
AKT1 = conditions: concentration: 1 μM, replicates: in singlicate; n = 1
AKT2 = conditions: n = 1
AKT3 = conditions: concentration: 1 μM, replicates: in singlicate; n = 1
ALK = conditions: n = 1
AMPK-alpha1 = tested on: T2, AMPK-alpha1; conditions: n = 1
T2 construct: gene PRKAA1

AMPK-alpha2 = tested on: T3, AMPK-alpha2; conditions: n = 1
T3 construct: gene PRKAA2

[1] = concentration: 1 μM, replicates: in singlicate
[2] = concentration: 1 μM,replicates: in singlicate, 1 µM
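Further: KINOMEscan kinase panel screen.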

| SMILES | %Inh (ACVR2B; [1]) [%] | %Inh (ACVRL1) [%] | %Inh (ADCK3; [1]) [%] | %Inh (ADCK4; [1]) [%] | %Inh (AKT1) [%] | %Inh (AKT2; [1]) [%] | %Inh (AKT3) [%] | %Inh (ALK; [1]) [%] | %Inh (AMPK-alpha1; [1]) [%] | %Inh (AMPK-alpha2; [1]) [%] | %Inh (ACVR2B; [2]) | %Inh (ADCK3; [2]) | %Inh (ADCK4; [2]) | %Inh (AKT2; [2]) | %Inh (ALK; [2]) | %Inh (AMPK-alpha1; [2]) | %Inh (AMPK-alpha2; [2]) |
| --- | --- | --- | --- | --- | --- | --- | --- | --- | --- | --- | --- | --- | --- | --- | --- | --- | --- |
| CC1=C(C(=O)Nc2cc3cn[nH]c3cc2F)C(c2ccc(C(F)(F)F)cc2)CC(=O)N1 (centres unmarked) [GSK429286] | 0 | 0 | 11 | 11 | 0 | 20 | 0 | 29 | 23 | 19 | – | – | – | – | – | – | – |
| O=c1cc(N2CCOCC2)nc2n(Cc3cccc(Cl)c3Cl)ccn12 [GSK2286295] | 3 | 0 | 27 | 6 | 0 | 13 | 10 | 48 | 0 | 16 | – | – | – | – | – | – | – |
| O=C(Nc1n[nH]c2nc(-c3nccs3)c(Br)cc12)C1CCCC1 [SB-742609] | 11 | 0 | 0 | 14 | 0 | 10 | 1 | 26 | 0 | 18 | – | – | – | – | – | – | – |
| CSc1nn2c(=O)cc(N3CCOCC3)nc2n1Cc1cccc(C(F)(F)F)c1C [GSK2363608] | – | 0 | – | – | 0 | – | 0 | – | – | – | 3% and 0% | 5% and 0% | 31% and 22% | 9% and 13% | 23% and 31% | 0% and 2% | 14% and 0% |
| Cc1cccc(-c2nc(-c3ccc(S(C)(=O)=O)cc3)sc2-c2ccnc(NCCc3ccccc3)c2)c1 | 3 | 0 | 0 | 12 | 14 | 6 | 12 | 0 | 0 | 17 | – | – | – | – | – | – | – |
| Cc1nnc(-c2ccc3occ(-c4ccc(S(C)=O)cc4)c3c2)[nH]1 (centres unmarked) | 14 | 0 | 0 | 0 | 5 | 4 | 0 | 0 | 99.1 | 6 | – | – | – | – | – | – | – |
| Nc1nc(-c2nccs2)c(-c2ccnc3ccccc23)s1 [GW693542] | 48 | 15 | 0 | 39 | 0 | 3 | 100 | 36 | 0 | 12 | – | – | – | – | – | – | – |
| CS(=O)(=O)c1ccc(-c2nc3n(c2-c2ccncc2)CCC3)cc1 [SKF-105942] | 0 | 0 | 11 | 58 | 0 | 100 | 0 | 28 | 24 | 0 | – | – | – | – | – | – | – |
| O=C(O)COc1ncnc2cc(-c3ccc4[nH]ncc4c3)sc12 | 0 | 6 | 0 | 0 | 0 | 22 | 17 | 0 | 13 | 18 | – | – | – | – | – | – | – |
| Fc1cccc(COc2nnc(-c3ccc4c(c3)CCO4)o2)c1 | 100 | 0 | 0 | 0 | 0 | 20 | 11 | 7 | 6 | 0 | – | – | – | – | – | – | – |
| CCCc1ccc(S(=O)(=O)NC2CCN(c3ccnc(Nc4ccc(F)cc4)n3)C2)cc1 (centres unmarked) [GSK1379715] | 0 | 0 | 14 | 34 | 0 | 100 | 0 | 32 | 6 | 0 | – | – | – | – | – | – | – |
| Cc1csc(-c2nc(Nc3ccncc3)c3ccccc3n2)n1 [GW869640] | 4 | 7 | 14 | 0 | 0 | 3 | 15 | 43 | 12 | 11 | – | – | – | – | – | – | – |
| CC(=O)Nc1nc2cnc(Nc3cc(NC(=O)c4cccc(CCC#N)c4)ccc3C)nc2s1 | 0 | 15 | 4 | 0 | 17 | 33 | 0 | 0 | 8 | 7 | – | – | – | – | – | – | – |
| Cc1ccc(NC(=O)Nc2cccc(Cl)c2)cc1-c1ccc(C(=O)Nc2ccncc2)cc1 [GSK1398468] | 1 | 0 | 5 | 34 | 0 | 8 | 0 | 20 | 7 | 13 | – | – | – | – | – | – | – |
| CCn1c(-c2cccnc2O)nc2cnccc21 [SB-736715] | 0 | 0 | 0 | 88 | 2 | 0 | 0 | 0 | 0 | 0 | – | – | – | – | – | – | – |
| COc1cc2ncn(-c3cc(OCC4CCCO4)c(C(N)=O)s3)c2cc1OC (centres unmarked) [GSK204607] | 0 | 0 | 23 | 12 | 0 | 0 | 0 | 0 | 0 | 2 | – | – | – | – | – | – | – |
| Cc1cccc(-c2nc(Nc3ccc4[nH]ncc4c3)c3ccccc3n2)n1 [GW857175] | 0 | 0 | 0 | 0 | 29 | 55 | 0 | 19 | 0 | 2 | – | – | – | – | – | – | – |
| NC(=O)c1nnc2ccccc2c1N | 24 | 0 | 81 | 1 | 7 | 0 | 0 | 24 | 25 | 6 | – | – | – | – | – | – | – |

| SMILES | %Inh (ACVR2B; [1]) [%] | %Inh (ACVRL1) [%] | %Inh (ADCK3; [1]) [%] | %Inh (ADCK4; [1]) [%] | %Inh (AKT1) [%] | %Inh (AKT2; [1]) [%] | %Inh (AKT3) [%] | %Inh (ALK; [1]) [%] | %Inh (AMPK-alpha1; [1]) [%] | %Inh (AMPK-alpha2; [1]) [%] | %Inh (ACVR2B; [2]) | %Inh (ADCK3; [2]) | %Inh (ADCK4; [2]) | %Inh (AKT2; [2]) | %Inh (ALK; [2]) | %Inh (AMPK-alpha1; [2]) | %Inh (AMPK-alpha2; [2]) |
| --- | --- | --- | --- | --- | --- | --- | --- | --- | --- | --- | --- | --- | --- | --- | --- | --- | --- |
| COc1ccc(Nc2nccc(NCCNC(=O)Nc3ccccc3F)n2)cc1 [GSK1379901] | 0 | 0 | 15 | 25 | 0 | 0 | 0 | 48 | 0 | 0 | – | – | – | – | – | – | – |
| Cl.c1ccc(-c2n[nH]cc2-c2ccnc(-c3ccc(CN4CCOCC4)cc3)c2)nc1 [GW776245] | 9 | 0 | 34 | 0 | 17 | 0 | 0 | 0 | 0 | 14 | – | – | – | – | – | – | – |
| CC(C)(C)c1ccc(C(=O)Nc2cn3cc(Cl)ccc3n2)cc1 | 9 | 0 | 5 | 0 | 5 | 0 | 0 | 3 | 0 | 16 | – | – | – | – | – | – | – |
| COc1ccc2nc(-c3cccc(C)n3)nc(Nc3ccncc3)c2c1 [GSK204919] | 0 | 0 | 25 | 3 | 0 | 5 | 0 | 24 | 0 | 16 | – | – | – | – | – | – | – |
| Cc1ccc(-c2cc(-c3c[nH]nc3-c3ccccn3)ccn2)cc1 [GW684088] | 49 | 0 | 22 | 37 | 0 | 0 | 0 | 16 | 0 | 0 | – | – | – | – | – | – | – |
| COc1ccc(C2=C(Nc3cccc(C(=O)O)c3)C(=O)NC2=O)cc1 [SB-390765] | 0 | 1 | 0 | 0 | 1 | 0 | 14 | 2 | 23 | 2 | – | – | – | – | – | – | – |
| Cc1cccc(-c2cc(Nc3ccncc3)c3ccccc3n2)n1 [GSK223675] | 0 | 0 | 0 | 11 | 0 | 0 | 0 | 26 | 0 | 8 | – | – | – | – | – | – | – |
| Fc1cc(Cl)ccc1Nc1ccnc2cc(-c3ccc(CN4CCCCC4)o3)ccc12 [GW560116] | 52 | 0 | 0 | 38 | 0 | 0 | 0 | 4 | 0 | 0 | – | – | – | – | – | – | – |
| COC(=O)c1c(-c2ccccc2)c2cc(OC)ccc2c(=O)n1Cc1ccccc1 | 0 | 0 | 0 | 0 | 1 | 12 | 0 | 28 | 21 | 0 | – | – | – | – | – | – | – |
| Cc1ccc(NC(=O)Nc2cc(C(C)(C)C)nn2-c2ccccc2)cc1 [GSK1014915] | 5 | 5 | 25 | 25 | 0 | 14 | 20 | 28 | 0 | 11 | – | – | – | – | – | – | – |
| O=C1NC(=O)C(N2CCc3ccccc32)=C1c1ccccc1Cl [SB-373598] | 33 | 13 | 17 | 16 | 0 | 19 | 25 | 4 | 17 | 22 | – | – | – | – | – | – | – |
| Cl.Oc1ccc(-c2nc(-c3ccccc3)[nH]c2-c2ccncc2)cc1 [SB-428218] | 13 | 0 | 5 | 82 | 0 | 18 | 0 | 44 | 0 | 0 | – | – | – | – | – | – | – |
| Cl.NC(=O)c1cccc(Nc2nccc(Nc3ccc(Oc4cccc(Cl)c4)c(Cl)c3)n2)c1 [GW659008] | 14 | 0 | 5 | 32 | 0 | 8 | 0 | 24 | 42 | 33 | – | – | – | – | – | – | – |
| Fc1cc(Cl)ccc1Nc1ccnc2cc(I)ccc12 [GW551191] | 85 | 5 | 0 | 23 | 0 | 18 | 58 | 29 | 0 | 0 | – | – | – | – | – | – | – |
| COc1cccc(NC(=O)NC2CCN(c3ccnc(Nc4ccc(F)cc4)n3)C2)c1 (centres unmarked) [GSK1379721] | 4 | 0 | 1 | 22 | 0 | 0 | 0 | 24 | 0 | 0 | – | – | – | – | – | – | – |
| COc1ccccc1-c1ccc2c(NC(=O)C3CC3)n[nH]c2n1 [SB-711239] | 52 | 0 | 11 | 19 | 0 | 2 | 3 | 18 | 5 | 13 | – | – | – | – | – | – | – |
| Cl.O=C(Nc1cccc(-c2nn3ncccc3c2-c2ccnc(Nc3cccnc3)n2)c1)c1c(F)cccc1F [GSK312879] | 0 | 2 | 27 | 2 | 0 | 19 | 10 | 24 | 0 | 12 | – | – | – | – | – | – | – |
